The values below come from PubChem BioAssay (NCI).

This is part of a sample that, as a whole, favours compounds with a hit. Of some 83,000 tested, about 20% had one in any assay.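 Step 1: grow cells in 96-well plates. Step 2: add test compound at a single concentration. Step 3: incubate 48 h. Step 4: record percent growth.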 Unmarked numbers belong to inactive results. Active and inactive are the calls of the source. How the source made its calls: active means growth percent below 10; inactive means the rest.

Among the test systems are HCT-15 colon; HT29 colon; SNB-75 CNS; SNB-19 CNS; U251 CNS; PC-3 prostate; SK-MEL-5 melanoma; UACC-62 melanoma; SK-MEL-28 melanoma; SK-MEL-2 melanoma; EKVX NSCLC; SN12C renal; UO-31 renal; TK-10 renal; ACHN renal; CAKI-1 renal; A498 renal; CCRF-CEM leukemia; MOLT-4 leukemia; LOX IMVI melanoma.
What all share (assay): NCI-60 one-dose screen, 48 h (100 = growth as untreated, 0 = no growth, -100 = all killed)
Common to all, as to settings: 10 µM unless noted

As to `Cc1ccc(-c2nc(SCC(=O)Nc3nc(-c4ccc(Cl)cc4)cs3)[nH]c(=O)c2C#N)cc1`, the growth was 90.2% in the test on HCT-15 colon; 95.9% in the test with HT29 colon; 87.4% in the test on SNB-75 CNS; 108% in the test with SNB-19 CNS; 94% in the test with U251 CNS; 90.3% in the test with PC-3 prostate. Besides, the growth was 102% in the test on SK-MEL-5 melanoma; 90.5% in the test on UACC-62 melanoma; 108% in the test with SK-MEL-28 melanoma; 82.9% in the test with SK-MEL-2 melanoma; 101% with EKVX NSCLC; 110% with SN12C renal. Further, the growth was 88.4% in the test on UO-31 renal; 103% with TK-10 renal; 101% with ACHN renal; 96.1% in the test with CAKI-1 renal; 85.2% in the test on A498 renal; 103% in the test on CCRF-CEM leukemia. The growth with MOLT-4 leukemia is 90.4%.
`Cc1cccc2c3c(sc12)C(c1ccc(F)cc1)C(C#N)=C(N)O3` (stereo not drawn): the growth was 8.13% (active) in the test with HCT-15 colon; 9.55% (active) with HT29 colon; 23.4% with SNB-75 CNS; 23.8% with SNB-19 CNS; 25.5% in the test with U251 CNS; 8.46% (active) in the test with PC-3 prostate. Also, the growth in the test with SK-MEL-5 melanoma was -3.29% (active); with UACC-62 melanoma, 24.9%; in the test with SK-MEL-28 melanoma, 62%; in the test with SK-MEL-2 melanoma, 50.1%; with EKVX NSCLC it was 52.6%; in the test on SN12C renal, 25.2%. For the same compound, the growth is 36.7% in the test on UO-31 renal; 78.8% in the test with TK-10 renal; 24.8% with ACHN renal; -0.939% (active) in the test on CAKI-1 renal; 4.47% (active) with A498 renal; 13.8% in the test on CCRF-CEM leukemia. Further, the growth in the test with MOLT-4 leukemia was 12.5%.
As for `N#Cc1c(-c2ccc(Cl)cc2)nc2c(c(-c3ccccc3)nn2-c2ccccc2)c1-c1ccc(O)cc1`, the growth with HCT-15 colon is 27.2%; with HT29 colon it was 91.8%; in the test with SNB-75 CNS, 42.6%; with SNB-19 CNS, 65%; in the test on U251 CNS, 34%; with PC-3 prostate it was 12%. The growth was 53.6% in the test with UACC-62 melanoma; 56.4% in the test with SK-MEL-28 melanoma; 74.5% in the test on SK-MEL-2 melanoma; 67.8% in the test with EKVX NSCLC; -18.4% (active) in the test on SN12C renal; 17.2% in the test with TK-10 renal. Besides, the growth is 56% in the test with ACHN renal, 40.2% in the test on CAKI-1 renal, 79.3% in the test with A498 renal and 24.3% with MOLT-4 leukemia.
Consider `CCOC(=O)C1=C(N)Oc2c(sc3c(C)cccc23)C1c1ccc(OC)cc1` (stereo not drawn), for which the growth was 21.7% in the test on HCT-15 colon; 84.7% in the test with HT29 colon; -3.57% (active) with SNB-75 CNS; 28.8% in the test on SNB-19 CNS; 26.6% with U251 CNS; 28.7% in the test on PC-3 prostate. Further, the growth with UACC-62 melanoma was 17%; in the test on LOX IMVI melanoma, 32.3%; in the test with SK-MEL-28 melanoma, 46.5%; with SK-MEL-2 melanoma, 22.9%; with EKVX NSCLC, 88.5%; in the test on SN12C renal it was 39.7%. Moreover, the growth was 41.5% in the test with UO-31 renal; 110% in the test on TK-10 renal; 34% with ACHN renal; 24.3% with CCRF-CEM leukemia; 29.4% in the test on MOLT-4 leukemia.
For the compound `Cc1nc2nc(SCC(=O)O)[nH]c2c(=O)[nH]1`, the growth with HCT-15 colon was 103%; in the test on HT29 colon, 96.8%; in the test on SNB-75 CNS, 110%; in the test with SNB-19 CNS, 92.5%; with U251 CNS, 96.8%; with PC-3 prostate, 96.6%. The growth is 96.4% in the test with UACC-62 melanoma; 95.3% in the test on LOX IMVI melanoma; 106% in the test on SK-MEL-28 melanoma; 96% in the test with SK-MEL-2 melanoma; 108% in the test with EKVX NSCLC; 100% in the test with SN12C renal. In addition, the growth was 92.2% with UO-31 renal; 101% in the test with TK-10 renal; 110% in the test on ACHN renal; 81.5% in the test on A498 renal; 97.2% with CCRF-CEM leukemia; 103% with MOLT-4 leukemia.
`Cc1oc2nc[nH]c(=O)c2c1C(=O)/C=C/c1ccc(Br)cc1`: the growth in the test with HCT-15 colon was -27.4% (active); in the test with HT29 colon, 15.3%; with SNB-75 CNS it was -2.44% (active); with SNB-19 CNS, 23.5%; in the test on U251 CNS it was 12%; in the test with PC-3 prostate, 25.5%. For the same compound, the growth with SK-MEL-5 melanoma is 8.55% (active); in the test on LOX IMVI melanoma it was -90.6% (active); in the test on SK-MEL-2 melanoma, 11.9%; in the test with EKVX NSCLC, 19.7%; in the test with SN12C renal, 1.76% (active); in the test on UO-31 renal it was 19.4%. In addition, the growth in the test on TK-10 renal is 40.9%; in the test on ACHN renal, 1.43% (active); with CAKI-1 renal, 28.4%; in the test on A498 renal, 23.7%; in the test with CCRF-CEM leukemia it was 6.65% (active); with MOLT-4 leukemia, 8.42% (active).
On to `N[C@@H](Cc1ccccc1)[C@@H](O)C(=O)NCc1ccc(F)cc1`, for which the growth with HCT-15 colon is 103%; with HT29 colon, 110%; in the test on SNB-75 CNS, 90.1%; in the test with SNB-19 CNS, 97.6%; with U251 CNS, 104%; in the test with PC-3 prostate it was 106%. The growth was 94.5% in the test with UACC-62 melanoma; 105% with LOX IMVI melanoma; 117% in the test with SK-MEL-2 melanoma; 103% with EKVX NSCLC; 93.4% in the test on SN12C renal; 90.8% with UO-31 renal. Besides, the growth was 105% with TK-10 renal; 108% in the test on ACHN renal; 91.3% in the test on CAKI-1 renal; 96.2% in the test with A498 renal; 111% in the test with CCRF-CEM leukemia; 109% with MOLT-4 leukemia.
Take `O=C(Nn1c(NCC(=O)N2c3ccccc3Sc3ccccc32)nnc1-c1ccc(O)cc1)c1ccccc1`: the growth was 98% in the test with HCT-15 colon; 103% in the test on HT29 colon; 102% with SNB-75 CNS; 107% in the test on SNB-19 CNS; 103% in the test with U251 CNS; 90.7% with PC-3 prostate. For the same compound, the growth in the test on LOX IMVI melanoma is 90.8%; in the test on SK-MEL-28 melanoma, 115%; in the test with SK-MEL-2 melanoma it was 101%; in the test with EKVX NSCLC, 103%; with SN12C renal, 90.9%; in the test on UO-31 renal, 91.1%. Also, the growth is 104% in the test with TK-10 renal; 98.8% with ACHN renal; 101% with CAKI-1 renal; 100% in the test on A498 renal; -2.21% (active) in the test with CCRF-CEM leukemia; 125% with MOLT-4 leukemia.
